The list is not random: actives were taken first. Their share in the collection is about 3.5%.
FBW7 activator: activators of human E3 ligase FBW7. AlphaScreen FBW7–phospho-cyclin E peptide binding, activator screen. normalized activity (activation), % at 26.1 µM. hit rate 0.13% among 650,000. AID 1259310; in the data active = normalized activity above about 1.9%;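 note: purified mutant Fbw7 with reduced substrate affinity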
TEAD-YAP inh: TEAD-YAP interaction inhibition; hit rate 1.4% among 640,000; HEK-TIYL cells, TEAD-Gal4/YAP UAS-luciferase luminescence; inhibition, % at 9.12 µM; in the data active = inhibition above about 32%;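 note: 0% = median of test compound wells and 100% = reference inhibitor wells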
GPR151 activ: human GPR151 activation. Q8TDV0. PathHunter beta-arrestin GPR151 cells, luminescence. activation, % at 11.2 µM. hit rate 1% among 650,000; in the data active = activation above about 4.9%;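 note: 0% = median of compound wells and 100% = cells with positive control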
MITF primary: inhibitors of human MITF; AlphaScreen MITF homodimerization, bead proximity signal; inhibition, % at 2.6 µM; hit rate 0.91% among 650,000; in the data active = inhibition above about 50%;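 note: 0% = vehicle wells with protein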
Active calls of the source: *; ! = not confirmed by another sample.

SMILES	FBW7 activator	TEAD-YAP inh	GPR151 activ	MITF primary
O=C(CSc1nc(Nc2ccc(F)c(F)c2)c2ccccc2n1)NCC1CCCO1 (stereo not drawn)	0	0	-1	6
COc1ccccc1Oc1ccc(S(=O)(=O)Nc2ccc3c(c2)OCCO3)cc1	0	44*	2	13
O=C(NCc1cccs1)C1CCN(C(=O)Nc2ccc(Cl)cc2)CC1	2.4*	-17	0	14
O=c1[nH]cc(F)c(=O)[nH]1	0	35*!	3	12
CCSc1nnc(NC(=O)CS(=O)(=O)c2c[nH]c3ccccc23)s1	0	8	2	-8
Cc1ccc(N2CCN(C(=O)CCc3nnc4ccc(N5CCOCC5)nn34)CC2)c(C)c1	0	-3	-1	-3
CC(=O)Nc1ccnn1C1CCN(Cc2cnc(-c3ccccc3C)nc2)CC1	0	41*	-2	9
COc1cc(NS(=O)(=O)c2ccc(-c3cc(C)no3)cc2)cc(OC)c1OC	1	61*	2	14
O=C1CCCN1CCCNc1nc(Nc2ccccc2)nc2c1ncn2-c1ccsc1	0	65*	1	9
COCCCNC(=O)Cn1cc(/C=C(\C#N)C(=O)NCCOC)c2ccccc21	0	2	0	18
CC(=O)Nc1cccc(Oc2ccc3c(c2)C(=O)N(c2cccc(Cl)c2)C3=O)c1	0	80*	-6	-7
COc1ccc(-c2nc(Nc3ccc(N4CCOCC4)cc3)c3ncn(-c4ccsc4)c3n2)cn1	0	45*	-1	-2
CN(C)c1ccc(-c2nc3ccccc3c(=O)[nH]2)cc1	0	72*	-7	7
COc1ccc(CCn2c(=S)[nH]c3nccnc3c2=O)cc1OC	0	40*	0	-1
COc1cccc(-c2nc(-c3ccccc3)no2)c1	1	-67	-3	3
CCN(CC)c1ccc2cc(-c3ccccn3)c(=O)oc2c1	2.7*	93*	-9	-66
Cc1ccc(S(=O)(=O)CCN2CCN(Cc3ccccc3)CC2)cc1	0	11	0	11
O=C(COc1ccccc1)N1CCN(c2ccc(Nc3ccccn3)nn2)CC1	-1	10	0	8
CCc1ccc(-c2cc(C(=O)N3CCCCC3)c3ccccc3n2)cc1	0	-31	-1	8
O=C(Nc1nnc(-c2ccccc2)s1)c1cccs1	0	-4	1	-2
CC(C)n1c(NCCN2CCOCC2)nc2c(Nc3ccc(N4CCOCC4)cc3)ncnc21	0	-11	-1	0
Oc1ccc(Br)cc1/C=N\Nc1nc2ccccc2[nH]1	0	65*	0	11
OCCNc1nc(-c2ccccc2)nc2c1ncn2-c1ccsc1	0	42*	2	-3
Cc1nc2cc(-c3ccccc3)nn2c(N)c1-c1ccccc1	0	37*	-3	10
NS(=O)(=O)c1ccc(N/N=C/c2ccccc2Cl)c([N+](=O)[O-])c1	0	6	0	3
SMILES	FBW7 activator	TEAD-YAP inh	GPR151 activ	MITF primary
Fc1ccc(-c2cc(C(F)(F)F)nc(NCc3cccnc3)n2)cc1	0	40*	0	14
COc1cccc(CNC(=O)c2cc3oc4ccccc4c3n2C)c1	0	18	0	5
CCc1cc2c(NCc3ccccc3)ncnc2s1	0	17	2	-21
O=C1CC(N2CCCCC2)C(=O)N1c1cc(Cl)cc(Cl)c1 (stereo not drawn)	0	46*	4	-7
COCCCNC(=O)/C(C#N)=C/c1cn(Cc2cccc(F)c2)c2ccccc12	0	35*	0	13
Cc1ccc(-c2nc(N3CCN(C)CC3)c3ccccc3n2)cc1	0	-6	-1	12
O=C(CC1CCCCC1)NNC(=O)c1cccc(S(=O)(=O)Nc2ccc(Cl)cc2)c1	0	0	4	-1
Cc1ccc(C)c(NC(=S)N(CCCN2CCCC2)Cc2cccs2)c1	0	1	-1	-10
COc1ccc(-c2cccc(C(=O)NCCOc3ccccc3)n2)cc1	8.0*	17	1	3
Cc1ccc(CN2CCNC(=O)C2CC(=O)N(C)CCc2cnn(C)c2)cc1 (stereo not drawn)	0	1	0	9
CC(C)NC(=O)c1ccc(OC2CCN(Cc3ccccn3)CC2)cc1	0	-3	-1	5
O=C(COc1ccc(Cl)cc1Cl)Nc1cccc(O)c1	0	71*	-1	15
CCc1c(C)sc2nc(C(C)C)n3c(=O)n(CCN(C)C)nc3c12	0	0	0	12
COc1ccccc1N1CCN(C(=O)c2nc(SC)ncc2Cl)CC1	0	49*	4	-18
Cc1ccc(-c2nc(-c3ccccn3)no2)cc1[N+](=O)[O-]	0	55*	-7	-2
COc1ccc(OC)c(C2=NOC(C(=O)NCc3ccccc3)C2)c1 (stereo not drawn)	0	16	1	16
N#Cc1cc([N+](=O)[O-])ccc1NC(=O)COC(=O)/C=C/c1ccc2c(c1)OCO2	0	-8	1	-1
COc1ccccc1NC(=O)Cn1c(C)nc2ccccc21	0	35*	1	6
COc1cc(Nc2nc3ccccc3n3cnnc23)cc(OC)c1OC	0	-4	-1	-4
Cc1nc2sccn2c1CN1CCOc2ccc(C(O)c3cccnc3)cc2C1 (stereo not drawn)	0	4	0	-4
Cc1ccn2c(-c3csc(Nc4ccc(Cl)cc4)n3)c(C)nc2c1	0	55*	-1	-7
CCCNCc1ccc(OC2CCCC2)cc1	0	-5	-1	19
O=C(Cc1ccc(Br)cc1)Nc1ncc([N+](=O)[O-])s1	0	-20	-5	4
O=C(Nc1cccs1)N1CCC(Cn2cnc3ccccc32)CC1	0	1	1	0
Cc1onc(-c2c(Cl)cccc2Cl)c1C(=O)NC(=S)Nc1sc2c(c1C#N)CCCC2	0	3	0	9
SMILES	FBW7 activator	TEAD-YAP inh	GPR151 activ	MITF primary
CC1=NN(c2cccc(C(=O)O)c2)C(=O)/C1=C\c1cc([N+](=O)[O-])ccc1N(C)C	0	6	-1	14
Cc1c(NC(=O)CSc2nnc3c4ccccc4n(CCc4ccccc4)c3n2)c(=O)n(-c2ccccc2)n1C	0	47*	0	11
O=c1[nH]c(N/N=C/c2ccc(O)cc2O)nnc1Cc1ccccc1	0	8	-1	104*
CNC(=O)c1ccccc1Nc1cc(NC(=O)Cc2ccc(OC)cc2)ncc1C(F)(F)F	0	84*	2	4
COc1ccc(-n2ncc3c(N4CCCC4)ncnc32)cc1	0	25	2	2
CCOC(=O)c1c(-c2ccc(OCC)cc2)csc1NC(=O)/C=C/C(=O)O	0	48*	-1	16
COc1cc(Br)ccc1OCC(=O)N/N=C/c1ccc(C)cc1	0	5	-1	18
CC1=CC(C)(C)N(S(=O)(=O)c2ccc(Br)cc2)c2ccc(C)cc21	0	58*	0	-12
CC1C(=O)NN=C1C(=O)N/N=C\c1cccnc1 (stereo not drawn)	0	35*	-1	-10
COc1cc([N+](=O)[O-])cc(/C=N/NC(=O)c2ccncc2)c1O	-1	5	-1	83*
